This note sets out measurements from PMC7862700, “An all-to-all approach to the identification of sequence-specific readers for epigenetic DNA modifications on cytosine”.

What all share (assay): DAPPL (digital affinity profiling via proximity ligation, sequencing); 10 mM Tris-HCl pH 7.5, 50 mM NaCl, 1 mM DTT, 4% glycerol, room temperature, 30 min; GST-TFs on glutathione beads, 16-mer random dsDNA library, 0.1% formaldehyde crosslink after washing; high values mean tight binding
What all share (conditions): protein: recombinant; tags: N-terminal GST; dsDNA, one strand shown

The target of assay [1] is T1, ERF (Homo sapiens, UniProt P50548 1-548).
T1 sequence: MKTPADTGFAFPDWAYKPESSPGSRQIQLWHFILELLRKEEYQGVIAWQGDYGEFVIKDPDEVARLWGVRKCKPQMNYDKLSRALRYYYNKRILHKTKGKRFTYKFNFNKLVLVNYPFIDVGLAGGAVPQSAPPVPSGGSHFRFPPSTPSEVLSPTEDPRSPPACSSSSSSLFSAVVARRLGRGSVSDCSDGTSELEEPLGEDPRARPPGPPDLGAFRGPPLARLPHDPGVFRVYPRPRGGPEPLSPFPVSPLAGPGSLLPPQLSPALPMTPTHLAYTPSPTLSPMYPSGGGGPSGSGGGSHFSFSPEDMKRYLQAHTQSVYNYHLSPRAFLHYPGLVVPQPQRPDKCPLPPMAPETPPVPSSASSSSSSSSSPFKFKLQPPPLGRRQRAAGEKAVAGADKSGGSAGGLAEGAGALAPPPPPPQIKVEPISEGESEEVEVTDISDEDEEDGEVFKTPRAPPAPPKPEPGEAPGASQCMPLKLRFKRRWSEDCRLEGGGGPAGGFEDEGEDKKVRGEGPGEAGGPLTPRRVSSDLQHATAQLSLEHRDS
The essentials:
(§1)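 Yeast served to express human transcription factors as GST fusions, which were then captured on glutathione beads and labelled with DNA barcodes. Pooled with a tag-only sample, they were incubated with 200 nmole of a 16-mer random double-stranded DNA library for 30 min at room temperature in Tris/NaCl/DTT/glycerol buffer, washed, crosslinked with 0.1% formaldehyde, ligated by proximity, amplified by PCR and sequenced. Dividing each hexamer's read frequency for a factor by its frequency for the tag-only sample gives the binding signal.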

The target of assay [2] is T2, ETV3L (Homo sapiens, UniProt Q6ZN32 1-361).
T2 sequence: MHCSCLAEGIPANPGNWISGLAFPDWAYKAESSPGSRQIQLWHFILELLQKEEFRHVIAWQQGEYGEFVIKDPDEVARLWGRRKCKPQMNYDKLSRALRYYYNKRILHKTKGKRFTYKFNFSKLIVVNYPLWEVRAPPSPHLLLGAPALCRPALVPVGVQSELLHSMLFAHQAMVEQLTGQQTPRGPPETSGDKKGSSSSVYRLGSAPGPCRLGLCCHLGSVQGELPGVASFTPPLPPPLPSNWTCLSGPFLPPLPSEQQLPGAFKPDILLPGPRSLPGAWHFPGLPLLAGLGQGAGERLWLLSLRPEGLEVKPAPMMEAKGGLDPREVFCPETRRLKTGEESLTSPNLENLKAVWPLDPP
In short, it runs like this: as §1

In assay [3] the target is T3, ETS2 (Homo sapiens, UniProt P15036 1-469).
T3 sequence: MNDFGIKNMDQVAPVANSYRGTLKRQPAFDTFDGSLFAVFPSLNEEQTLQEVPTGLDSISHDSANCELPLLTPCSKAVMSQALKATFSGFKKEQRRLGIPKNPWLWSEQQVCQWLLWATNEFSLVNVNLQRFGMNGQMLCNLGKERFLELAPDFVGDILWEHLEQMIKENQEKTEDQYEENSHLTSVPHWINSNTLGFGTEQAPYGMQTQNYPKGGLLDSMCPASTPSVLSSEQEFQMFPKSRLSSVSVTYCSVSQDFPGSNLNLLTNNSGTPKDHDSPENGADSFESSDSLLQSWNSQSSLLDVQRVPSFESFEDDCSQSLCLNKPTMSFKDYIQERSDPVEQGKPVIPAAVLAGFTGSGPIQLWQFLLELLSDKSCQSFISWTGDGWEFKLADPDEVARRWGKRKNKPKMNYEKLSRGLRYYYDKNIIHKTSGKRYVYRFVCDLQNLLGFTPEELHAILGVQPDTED
In short, it runs like this: as §1

Assay [4] concerns the target T4, SPDEF (Homo sapiens, UniProt O95238 1-335).
T4 sequence: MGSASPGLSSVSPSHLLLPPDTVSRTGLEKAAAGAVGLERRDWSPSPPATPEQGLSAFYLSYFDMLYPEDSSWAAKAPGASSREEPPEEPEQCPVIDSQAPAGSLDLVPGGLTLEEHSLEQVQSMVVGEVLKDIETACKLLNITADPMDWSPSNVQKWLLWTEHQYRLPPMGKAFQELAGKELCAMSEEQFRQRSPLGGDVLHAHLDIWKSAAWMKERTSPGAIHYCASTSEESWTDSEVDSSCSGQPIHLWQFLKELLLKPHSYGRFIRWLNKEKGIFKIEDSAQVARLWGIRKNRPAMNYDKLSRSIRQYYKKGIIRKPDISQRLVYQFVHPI
In short, it runs like this:
as §1

Assay [5] concerns the target T5, ETV7 (Homo sapiens, UniProt Q9Y603 1-341).
T5 sequence: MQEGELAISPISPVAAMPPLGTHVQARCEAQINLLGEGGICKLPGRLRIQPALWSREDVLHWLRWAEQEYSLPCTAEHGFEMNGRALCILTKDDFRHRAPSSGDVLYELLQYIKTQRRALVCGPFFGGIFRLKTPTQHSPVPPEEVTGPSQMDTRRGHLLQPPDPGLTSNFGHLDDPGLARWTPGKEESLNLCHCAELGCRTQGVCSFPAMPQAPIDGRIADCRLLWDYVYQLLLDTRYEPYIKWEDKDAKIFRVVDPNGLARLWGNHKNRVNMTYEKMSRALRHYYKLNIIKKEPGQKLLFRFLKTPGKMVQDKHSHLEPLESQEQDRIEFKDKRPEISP
The essentials: as §1

Assay [6] addresses T6, ELF5 (Homo sapiens, UniProt Q9UKW6-2 1-255).
T6 sequence: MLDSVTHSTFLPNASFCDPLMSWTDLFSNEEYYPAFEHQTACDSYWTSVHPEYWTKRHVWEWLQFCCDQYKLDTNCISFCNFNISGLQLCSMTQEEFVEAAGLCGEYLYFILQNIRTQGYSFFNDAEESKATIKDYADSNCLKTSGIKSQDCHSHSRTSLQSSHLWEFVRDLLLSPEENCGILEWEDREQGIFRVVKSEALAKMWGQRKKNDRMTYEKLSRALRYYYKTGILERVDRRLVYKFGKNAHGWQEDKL
The essentials: as §1

Assay [7] has as its target T7, ETV3 (Homo sapiens, UniProt P41162-2 1-143).
T7 sequence: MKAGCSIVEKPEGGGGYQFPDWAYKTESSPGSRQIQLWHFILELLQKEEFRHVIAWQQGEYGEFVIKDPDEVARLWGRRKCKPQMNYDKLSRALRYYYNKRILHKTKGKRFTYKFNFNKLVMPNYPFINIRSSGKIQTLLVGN
In short, it runs like this: as §1

Assay [8] has as its target ETV6 (Homo sapiens, UniProt P41212 1-452). In short, it runs like this: as §1

ETV6, sequence (P41212 whole entry): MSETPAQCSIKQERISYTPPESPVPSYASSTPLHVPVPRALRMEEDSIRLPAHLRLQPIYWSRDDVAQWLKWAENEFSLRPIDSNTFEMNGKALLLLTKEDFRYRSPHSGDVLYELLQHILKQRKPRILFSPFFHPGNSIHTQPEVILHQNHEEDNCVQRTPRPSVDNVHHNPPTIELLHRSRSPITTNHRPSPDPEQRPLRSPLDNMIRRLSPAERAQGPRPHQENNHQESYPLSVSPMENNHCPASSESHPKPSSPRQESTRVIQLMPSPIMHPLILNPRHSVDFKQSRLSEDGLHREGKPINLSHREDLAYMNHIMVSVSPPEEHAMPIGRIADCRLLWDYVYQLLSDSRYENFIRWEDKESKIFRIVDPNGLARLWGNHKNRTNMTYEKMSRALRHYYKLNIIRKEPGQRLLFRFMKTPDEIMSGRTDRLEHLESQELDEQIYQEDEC

Regarding TCTAAC, the binding signal is 1.22 fold enrichment (6-mer frequency, TF over GST control) in assay [1]; 1.19 fold enrichment (6-mer frequency, TF over GST control) in assay [2]; 1.19 fold enrichment (6-mer frequency, TF over GST control) in assay [3]; 1.14 fold enrichment (6-mer frequency, TF over GST control) in assay [4]; 1.29 fold enrichment (6-mer frequency, TF over GST control) in assay [5]; 1.15 fold enrichment (6-mer frequency, TF over GST control) in assay [6]. Also, the binding signal was 1.18 fold enrichment (6-mer frequency, TF over GST control) in assay [7] and 1.22 fold enrichment (6-mer frequency, TF over GST control) in assay [8].

In the case of ACAAGC, the binding signal was 1.15 fold enrichment (6-mer frequency, TF over GST control) in assay [1]; 1.11 fold enrichment (6-mer frequency, TF over GST control) in assay [2]; 1.18 fold enrichment (6-mer frequency, TF over GST control) in assay [3]; 1 fold enrichment (6-mer frequency, TF over GST control) in assay [4]; 1.01 fold enrichment (6-mer frequency, TF over GST control) in assay [5]; 1.02 fold enrichment (6-mer frequency, TF over GST control) in assay [6]. Moreover, the binding signal in assay [7] is 1.13 fold enrichment (6-mer frequency, TF over GST control); in assay [8], 1.09 fold enrichment (6-mer frequency, TF over GST control).

For ACAAAC, the binding signal in assay [1] is 1.11 fold enrichment (6-mer frequency, TF over GST control); in assay [2] it was 1.08 fold enrichment (6-mer frequency, TF over GST control); in assay [3], 1.22 fold enrichment (6-mer frequency, TF over GST control); in assay [4], 1.15 fold enrichment (6-mer frequency, TF over GST control); in assay [5], 1.11 fold enrichment (6-mer frequency, TF over GST control); in assay [6], 1.12 fold enrichment (6-mer frequency, TF over GST control). For the same sequence, the binding signal in assay [7] is 1.09 fold enrichment (6-mer frequency, TF over GST control); in assay [8], 1.15 fold enrichment (6-mer frequency, TF over GST control).

For AGCATT, the binding signal in assay [1] is 1.04 fold enrichment (6-mer frequency, TF over GST control); in assay [2] it was 1.06 fold enrichment (6-mer frequency, TF over GST control); in assay [3] it was 1.11 fold enrichment (6-mer frequency, TF over GST control); in assay [4] it was 1.02 fold enrichment (6-mer frequency, TF over GST control); in assay [5] it was 1.14 fold enrichment (6-mer frequency, TF over GST control); in assay [6], 1.1 fold enrichment (6-mer frequency, TF over GST control). Further, the binding signal in assay [7] is 1.09 fold enrichment (6-mer frequency, TF over GST control); in assay [8], 1.14 fold enrichment (6-mer frequency, TF over GST control).

Take TCCCGC: the binding signal in assay [1] was 1.47 fold enrichment (6-mer frequency, TF over GST control); in assay [2], 1.44 fold enrichment (6-mer frequency, TF over GST control); in assay [3], 1.34 fold enrichment (6-mer frequency, TF over GST control); in assay [4], 1.5 fold enrichment (6-mer frequency, TF over GST control); in assay [5], 1.65 fold enrichment (6-mer frequency, TF over GST control); in assay [6], 1.59 fold enrichment (6-mer frequency, TF over GST control). The binding signal in assay [7] was 1.37 fold enrichment (6-mer frequency, TF over GST control); in assay [8] it was 1.5 fold enrichment (6-mer frequency, TF over GST control).

Turning to CCGGTA, the binding signal was 1.4 fold enrichment (6-mer frequency, TF over GST control) in assay [1]; 1.46 fold enrichment (6-mer frequency, TF over GST control) in assay [2]; 1.54 fold enrichment (6-mer frequency, TF over GST control) in assay [3]; 1.96 fold enrichment (6-mer frequency, TF over GST control) in assay [4]; 1.35 fold enrichment (6-mer frequency, TF over GST control) in assay [5]; 1.83 fold enrichment (6-mer frequency, TF over GST control) in assay [6]. In addition, the binding signal is 1.68 fold enrichment (6-mer frequency, TF over GST control) in assay [7] and 1.65 fold enrichment (6-mer frequency, TF over GST control) in assay [8].

Regarding GTACAA, the binding signal in assay [1] is 1.03 fold enrichment (6-mer frequency, TF over GST control); in assay [2], 1.09 fold enrichment (6-mer frequency, TF over GST control); in assay [3] it was 1.1 fold enrichment (6-mer frequency, TF over GST control); in assay [4], 1.06 fold enrichment (6-mer frequency, TF over GST control); in assay [5] it was 1.12 fold enrichment (6-mer frequency, TF over GST control); in assay [6], 1.03 fold enrichment (6-mer frequency, TF over GST control). The binding signal is 1.11 fold enrichment (6-mer frequency, TF over GST control) in assay [7] and 1.15 fold enrichment (6-mer frequency, TF over GST control) in assay [8].
